{"source": "PubChem BioAssay AID1159580", "about": "(chemical genetic matrix, 2015)", "test": "chemical genetic growth profiling, strain panel (AID 1159580);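 further: tested at 20 µM; growth read once vehicle control cultures reached saturation at 30 °C; 1 = growth at the plate median or of vehicle wells; lower values mean less growth of the strain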", "conditions": "S. cerevisiae deletion strains, growth OD", "note": "Several values for one entry are separate records, joined by “and”; a condition that tells them apart may be missing. Equal values may be shown once. Hit rate of the full screen: of about 5,500 compounds, about 2,000 (36%) were called active. About 18% were inconclusive and are not listed. The list shows a part of the results. Unmarked numbers belong to inactive results. No stated cut-off is given here; in the data, active means normalized growth mostly below about 0.91 (no sharp cut-off); inconclusive means no clear call, values can overlap the other calls; inactive means mostly above about 0.92.", "data": [{"smiles": "COC1=CC(=O)C=C(OC)C1=O", "values": [{"measurement": "normalized growth", "setting": "locus YAL021C, strain ccr4, active compounds read low", "value": 1.03}, {"measurement": "normalized growth", "setting": "locus YAL026C, strain drs2, active compounds read low", "value": 0.978}, {"measurement": "normalized growth", "setting": "locus YAL030W, strain snc1, active compounds read low", "value": 0.991}, {"measurement": "normalized growth", "setting": "locus YBL061C, strain skt5, active compounds read low", "value": 0.998}, {"measurement": "normalized growth", "setting": "locus YBR009C, strain hhf1, active compounds read low", "value": 0.98}, {"measurement": "normalized growth", "setting": "locus YBR021W, strain FUR4, active compounds read low", "value": 1.12}, {"measurement": "normalized growth", "setting": "locus YBR023C, strain chs3, active compounds read low", "value": 0.998}, {"measurement": "normalized growth", "setting": "locus YBR171W, strain sec66, active compounds read low", "value": 1.01}, {"measurement": "normalized growth", "setting": "locus YBR229C, strain ROT2, active compounds read low", "value": 0.956}, {"measurement": "normalized growth", "setting": "locus YBR231C, strain swc5, active compounds read low", "value": 0.982}, {"measurement": "normalized growth", "setting": "locus YBR279W, strain paf1, active compounds read low", "value": 0.992}, {"measurement": "normalized growth", "setting": "locus YCL011C, strain gbp2, active compounds read low", "value": 1.01}, {"measurement": "normalized growth", "setting": "locus YCL016C, strain dcc1, active compounds read low", "value": 0.997}, {"measurement": "normalized growth", "setting": "locus YCL029C, strain bik1, active compounds read low", "value": 0.97}, {"measurement": "normalized growth", "setting": "locus YCL061C, strain MRC1, active compounds read low", "value": 1.01}, {"measurement": "normalized growth", "setting": "locus YCL069W, strain vba3, active compounds read low", "value": 1}, {"measurement": "normalized growth", "setting": "locus YCR088W, strain abp1, active compounds read low", "value": 1}, {"measurement": "normalized growth", "setting": "locus YDL005C, strain med2, active compounds read low", "value": 1.02}, {"measurement": "normalized growth", "setting": "locus YDL035C, strain GPR1, active compounds read low", "value": 1.01}, {"measurement": "normalized growth", "setting": "locus YDL040C, strain nat1, active compounds read low", "value": 0.992}, {"measurement": "normalized growth", "setting": "locus YDL074C, strain BRE1, active compounds read low", "value": 1.05}, {"measurement": "normalized growth", "setting": "locus YDL101C, strain DUN1, active compounds read low", "value": 0.975}, {"measurement": "normalized growth", "setting": "locus YDL134C, strain PPH21, active compounds read low", "value": 0.979}, {"measurement": "normalized growth", "setting": "locus YDL185W, strain tfp1, active compounds read low", "value": 0.964}, {"measurement": "normalized growth", "setting": "locus YDL192W, strain arf1, active compounds read low", "value": 0.995}, {"measurement": "normalized growth", "setting": "locus YDR001C, strain nth1, active compounds read low", "value": 1}, {"measurement": "normalized growth", "setting": "locus YDR069C, strain doa4, active compounds read low", "value": 1}, {"measurement": "normalized growth", "setting": "locus YDR101C, strain arx1, active compounds read low", "value": 0.984}, {"measurement": "normalized growth", "setting": "locus YDR137W, strain rgp1, active compounds read low", "value": 0.88}, {"measurement": "normalized growth", "setting": "locus YDR159W, strain sac3, active compounds read low", "value": "0.794 (active)"}, {"measurement": "normalized growth", "setting": "locus YDR162C, strain NBP2, active compounds read low", "value": 0.982}, {"measurement": "normalized growth", "setting": "locus YDR195W, strain ref2", "value": "1.18 [resistant] (active)"}, {"measurement": "normalized growth", "setting": "locus YDR297W, strain sur2, active compounds read low", "value": 0.978}, {"measurement": "normalized growth", "setting": "locus YDR318W, strain mcm21, active compounds read low", "value": 0.998}, {"measurement": "normalized growth", "setting": "locus YDR334W, strain swr1, active compounds read low", "value": 1.01}, {"measurement": "normalized growth", "setting": "locus YDR335W, strain msn5, active compounds read low", "value": 1.01}, {"measurement": "normalized growth", "setting": "locus YDR388W, active compounds read low", "value": 0.983}, {"measurement": "normalized growth", "setting": "locus YDR392W, strain spt3, active compounds read low", "value": 0.879}, {"measurement": "normalized growth", "setting": "locus YDR502C, strain sam2, active compounds read low", "value": 0.988}, {"measurement": "normalized growth", "setting": "locus YEL003W, strain gim4, active compounds read low", "value": 0.992}, {"measurement": "normalized growth", "setting": "locus YEL037C, strain rad23, active compounds read low", "value": 1.01}, {"measurement": "normalized growth", "setting": "locus YEL061C, strain CIN8 (second series), active compounds read low", "value": 1}, {"measurement": "normalized growth", "setting": "locus YEL061C, strain CIN8, active compounds read low", "value": 0.988}, {"measurement": "normalized growth", "setting": "locus YER015W, strain faa2, active compounds read low", "value": 0.997}, {"measurement": "normalized growth", "setting": "locus YER016W, strain bim1, active compounds read low", "value": 0.97}, {"measurement": "normalized growth", "setting": "locus YER110C, active compounds read low", "value": 0.97}, {"measurement": "normalized growth", "setting": "locus YER111C, strain swi4, active compounds read low", "value": 1.01}, {"measurement": "normalized growth", "setting": "locus YER155C, strain BEM2 (second series), active compounds read low", "value": 1.02}, {"measurement": "normalized growth", "setting": "locus YER155C, strain BEM2, active compounds read low", "value": 1}, {"measurement": "normalized growth", "setting": "locus YER167W, strain BCK2, active compounds read low", "value": 1}, {"measurement": "normalized growth", "setting": "locus YFR010W, strain ubp6, active compounds read low", "value": 1}, {"measurement": "normalized growth", "setting": "locus YGL078C, strain dbp3, active compounds read low", "value": 0.99}, {"measurement": "normalized growth", "setting": "locus YGL086W, strain mad1, active compounds read low", "value": 0.983}, {"measurement": "normalized growth", "setting": "locus YGL167C, strain pmr1, active compounds read low", "value": 0.987}, {"measurement": "normalized growth", "setting": "locus YGL173C, strain kem1, active compounds read low", "value": 1.01}, {"measurement": "normalized growth", "setting": "locus YGL227W, strain vid30, active compounds read low", "value": 0.998}, {"measurement": "normalized growth", "setting": "locus YGL240W, strain doc1, active compounds read low", "value": 0.914}, {"measurement": "normalized growth", "setting": "locus YGL248W, strain PDE1, active compounds read low", "value": 0.996}, {"measurement": "normalized growth", "setting": "locus YGL253W, strain hxk2, active compounds read low", "value": 1.01}, {"measurement": "normalized growth", "setting": "locus YGR135W, strain pre9, active compounds read low", "value": 1}, {"measurement": "normalized growth", "setting": "locus YGR252W, strain gcn5, active compounds read low", "value": 1.16}, {"measurement": "normalized growth", "setting": "locus YHR013C, strain ard1, active compounds read low", "value": 1.04}, {"measurement": "normalized growth", "setting": "locus YHR027C, strain rpn1, active compounds read low", "value": 0.995}, {"measurement": "normalized growth", "setting": "locus YHR030C, strain SLT2, active compounds read low", "value": "0.994 and 1.02"}, {"measurement": "normalized growth", "setting": "locus YHR079C, strain IRE1 (second series), active compounds read low", "value": 0.984}, {"measurement": "normalized growth", "setting": "locus YHR079C, strain IRE1, active compounds read low", "value": 1.01}, {"measurement": "normalized growth", "setting": "locus YHR094C, strain hxt1, active compounds read low", "value": 0.976}, {"measurement": "normalized growth", "setting": "locus YHR129C, strain ARP1, active compounds read low", "value": 0.997}, {"measurement": "normalized growth", "setting": "locus YHR142W, strain chs7, active compounds read low", "value": 1.01}, {"measurement": "normalized growth", "setting": "locus YHR200W, strain rpn10, active compounds read low", "value": 1.01}, {"measurement": "normalized growth", "setting": "locus YIL066C, strain RNR3, active compounds read low", "value": 0.988}, {"measurement": "normalized growth", "setting": "locus YIL073C, strain SPO22, active compounds read low", "value": 0.975}, {"measurement": "normalized growth", "setting": "locus YIL125W, strain kgd1, active compounds read low", "value": 0.995}, {"measurement": "normalized growth", "setting": "locus YIR030C, strain dcg1, active compounds read low", "value": 0.989}, {"measurement": "normalized growth", "setting": "locus YJL092W, strain hpr5, active compounds read low", "value": 1}, {"measurement": "normalized growth", "setting": "locus YJL095W, strain BCK1 (second series), active compounds read low", "value": 0.996}, {"measurement": "normalized growth", "setting": "locus YJL095W, strain BCK1, active compounds read low", "value": "0.982 and 1.03"}, {"measurement": "normalized growth", "setting": "locus YJL115W, strain asf1, active compounds read low", "value": 1.01}, {"measurement": "normalized growth", "setting": "locus YJL129C, strain trk1, active compounds read low", "value": 1.01}, {"measurement": "normalized growth", "setting": "locus YJL134W, strain LCB3, active compounds read low", "value": 0.99}, {"measurement": "normalized growth", "setting": "locus YJL154C, strain vps35, active compounds read low", "value": 1.01}, {"measurement": "normalized growth", "setting": "locus YJL164C, strain tpk1, active compounds read low", "value": 0.999}, {"measurement": "normalized growth", "setting": "locus YJL166W, strain qcr8, active compounds read low", "value": 0.99}, {"measurement": "normalized growth", "setting": "locus YJL168C, strain set2, active compounds read low", "value": 0.998}, {"measurement": "normalized growth", "setting": "locus YJL187C, strain SWE1 (second series), active compounds read low", "value": 0.987}, {"measurement": "normalized growth", "setting": "locus YJR043C, strain POL32, active compounds read low", "value": 1}, {"measurement": "normalized growth", "setting": "locus YJR066W, strain TOR1, active compounds read low", "value": 0.941}]}]}
